# 12-LOX inh – blocks human arachidonate 12S-lipoxygenase | purified 12hLO, xylenol orange hydroperoxide absorbance | Potency, µM (top dose mostly 108 µM), for inactives: at the highest dose activity change, negative = inhibition, actives largely listed as inhibitors | actives 1.1% (n = 580,000); note: % is set by controls: 0 for no effect and ±100 for the full control effect
# Target sequence (P18054 whole entry, looked up): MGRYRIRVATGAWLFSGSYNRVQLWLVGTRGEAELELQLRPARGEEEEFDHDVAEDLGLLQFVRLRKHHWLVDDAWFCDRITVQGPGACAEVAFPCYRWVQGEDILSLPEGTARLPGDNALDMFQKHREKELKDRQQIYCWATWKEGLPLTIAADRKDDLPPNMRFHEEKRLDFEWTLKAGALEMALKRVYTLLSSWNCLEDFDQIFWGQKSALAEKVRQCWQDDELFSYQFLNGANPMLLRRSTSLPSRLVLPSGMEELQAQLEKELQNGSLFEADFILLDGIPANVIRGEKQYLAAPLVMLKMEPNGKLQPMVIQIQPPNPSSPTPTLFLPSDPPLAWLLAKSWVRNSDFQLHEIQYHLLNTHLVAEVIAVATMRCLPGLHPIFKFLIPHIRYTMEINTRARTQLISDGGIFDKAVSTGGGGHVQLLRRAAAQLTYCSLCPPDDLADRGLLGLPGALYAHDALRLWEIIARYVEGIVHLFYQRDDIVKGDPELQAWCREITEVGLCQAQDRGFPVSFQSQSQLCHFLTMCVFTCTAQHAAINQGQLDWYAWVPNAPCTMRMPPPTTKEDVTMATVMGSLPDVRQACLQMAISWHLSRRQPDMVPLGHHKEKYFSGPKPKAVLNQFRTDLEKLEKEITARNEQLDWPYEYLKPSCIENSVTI
#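 Hydroperoxide product was detected by ferrous iron/xylenol orange as the 573 to 405 nm absorbance ratio. Arachidonic acid at 40 uM (final) was turned over for 30 min at room temperature by 150 nM human 12hLO, pH 7.0 Hepes buffer, after 15 min compound preincubation.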
# G9a block – G9a (human) methyltransferase inhibition; Q96KQ7; G9a H3K9 monomethylation, AlphaScreen, 2 h; Potency, µM (doses to about 102 µM), without a hit: top-dose activity, negative = inhibition, most hits filed as inhibitors; actives 8.8% (n = 350,000); note: % is set by controls: 0 for no effect and ±100 for the full control effect; nearly all actives have a fitted effect of over 75% in size
#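 G9a (20 nM) preincubated 15 min RT with compounds, then 500 nM biotinylated H3K9 peptide and 20 uM SAM added; 2 h RT reaction. Monomethyl-H3K9 product detected by AlphaScreen with anti-H3K9me1 antibody, streptavidin donor and anti-rabbit IgG acceptor beads.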
# HP1b binding inh – inhibitors of HP1-beta chromodomain binding to methylated histone tails; AlphaScreen HP1-beta / biotin-H3K9me3 peptide binding; P83916; actives 0.56% (n = 390,000); Potency, µM (highest dose often 114 µM), without a hit: top-dose activity change, negative = inhibition, usual class: inhibitors; note: nearly all actives have a fitted effect of over 70% in size
#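 HP1-beta protein (50 nM final) preincubated 30 min at room temperature with biotinylated H3(1-18)K9me3 peptide (50 nM) in PBS pH 7.4, 0.01% Tween-20, then compound added for 30 min. AlphaScreen streptavidin donor/nickel chelate acceptor beads (10 ug/mL final), 30 min dark, luminescence read.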
# PLK1 PBD block – inhibitors of human PLK1 polo-box domain binding. P53350. Plk1 PBD binding of FITC phosphopeptide, fluorescence polarization. Potency, µM, without a hit: max response, negative = inhibition, usual class: inhibitors. actives 2.8% (n = 360,000). AID 720504; note: series mostly up to about 57 µM; % is set by controls: 0 for no effect and ±100 for the full control effect; nearly all actives have a fitted effect of over 65% in size
# JMJD2A Tudor inh – inhibitors of human JMJD2A Tudor domain; O75164; AlphaScreen JMJD2A-Tudor / H3K4me3 peptide binding; Potency, µM (top dose mostly 114 µM), without a hit: at the highest dose activity change, negative = inhibition, most hits filed as inhibitors; actives 4.4% (n = 390,000); AID 504339; note: % is set by controls: 0 for no effect and ±100 for the full control effect; nearly all actives have a fitted effect of over 50% in size
# BAZ2B inh – BAZ2B (human) inhibition. actives 4.4% (n = 360,000). AlphaScreen BAZ2B-H3K14Ac peptide displacement. Q9UIF8. AID 504333. Potency, µM (doses to about 114 µM), for inactives: at the highest dose activity change, negative = inhibition, actives largely listed as inhibitors; note: % is set by controls: 0 for no effect and ±100 for the full control effect; nearly all actives have a fitted effect of over 60% in size
#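 Compounds, titrated to a top concentration of 110 uM, were incubated 30 min at room temperature with preformed BAZ2B/acetyl-K14 H3 peptide complex (50 nM each). Proximity signal was measured by AlphaScreen after 20 min with beads.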
# * hit, by the source's call; ? = inconclusive; . = not tested or not shown; ! = repeats disagree; [ ] = another dose, or the depositor's remark. Rows were chosen to be rich in hits. Some 9% of all compounds tested hit in one or more screens of this group. Calls come from the whole dose curve; as a rule, active = well fitted curve in the direction sought with a large enough effect; inconclusive = small, poorly fitted or top-dose-only effect, or another doubt; inactive = no such curve, though single readings can be large; an effect the other way counts as inactive or inconclusive. Potency is the fitted concentration of half-maximal effect.
SMILES,12-LOX inh,G9a block,HP1b binding inh,PLK1 PBD block,JMJD2A Tudor inh,BAZ2B inh
COc1ccc(C(=O)Nc2ccc(N3CCN(Cc4ccccc4)CC3)cc2)cc1,14%,-7%[59 µM],12%[57 µM],-8%,-3%,2%
CC[n+]1c(C)ccc2cc(C)ccc21,5.6µM*,.,.,.,.,.
COc1ccc(C(=O)N2CCCC(CO)(Cc3ccccc3C)C2)o1 (stereo not given),-26%,79µM*,-17%,-15%,-17%,-34%
c1ccc(CNc2c3ccccc3nc3ccccc23)cc1,-18%,-11%[2.33 µM],34%,-8%,-12%,-3%
Cc1ccccc1CSc1nc2c(=O)n(C)c(=O)n(C)c2n1C,1%,.,.,.,.,.
Cn1c(=O)c2c(nc(CN3CCN(C(=O)c4ccco4)CC3)n2Cc2ccccc2)n(C)c1=O,?,?,9%,-10%,-13%,12%
C=CCn1c(O)c(N=NC(=S)Nc2ccccc2F)c2cc(S(=O)(=O)N3CCOCC3)ccc21,-16%,?,-9%,-5%,-30%[57.1 µM],-10%
Cc1onc(-c2c(Cl)cccc2Cl)c1C(=O)ONC(=O)c1cc(C(F)(F)F)cc(C(F)(F)F)c1,?,.,11%,-5%,-1%,1%
COc1ccc(NC(=O)c2cc(-c3ccco3)nc3ccccc23)cc1S(=O)(=O)N1CCOCC1,-3%,.,?,21µM*,?,45µM*
O=C(O)COc1ccc(C(=O)c2cccs2)c(Cl)c1Cl,.,-40%[12.7 µM],.,.,.,.
O=C(NCC1CCC2(CCN(Cc3cccc4cccnc34)CC2)O1)c1ccco1 (stereo not given),2%,.,.,.,.,.
O=[N+]([O-])c1ccccc1/C=C/C=N/n1c(-c2ccccc2F)n[nH]c1=S,-28%,1.8µM*,?,?,45µM*,?
O=C(c1ccccc1)n1c(=S)nc2ccccn21,0%,?,7%,-12%,-14%,6%
CN(C)c1ccc(/C=C/C=C2/SC(=S)N(c3ccccc3)C2=O)cc1,?,?,-92%,-3%,5.6µM*,?
Cc1cc(N2CC34C=CC(O3)C(C(=O)O)C4C2=O)no1 (stereo not given),0%,-35%[12.7 µM],19%,-6%,-1%[57.1 µM],12%
CC(=O)c1cccc(OCC(O)CNCCOc2ccc(C)cc2)c1 (stereo not given),?,40µM*,-5%,-4%,4µM*,50µM*
C=CCN1CN(S(=O)(=O)c2cccc(Cl)c2)c2nc3ccccc3nc21,?,79µM*,36%,4%,-4%,-30%
CNC1(C)C2CCC(C2)C1(C)C (stereo not given),.,18%[59 µM],.,.,.,.
CC1CC(C)CN(C(=O)Nc2ccc(Br)cc2)C1 (stereo not given),-8%,.,-4%,30µM*,-19%,-4%
O=C(Cc1ccc(Cl)c(Cl)c1)NC1CCCCCC1,-16%,20%,8%,-4%,-10%,-2%
CN(Cc1ccccc1)C(=O)c1[nH]cnc1C(=O)N[C@@H](Cc1ccccc1)C(=O)OCc1ccccc1,.,0%[12.7 µM],2%,2%,-35%,-17%
CCCCn1c(N)c(N(CC(C)C)C(=O)c2oc3ccc(Br)cc3c2C)c(=O)[nH]c1=O,?,-2%[12.7 µM],-10%,-10%,-23%,3%
CCc1ccc(CNC(=O)CCCN2C(=O)c3cccnc3Oc3ccc(Cl)cc32)cc1,?,6%[59 µM],29%,.,-13%,-1%
CCCc1nnc2sc(COc3ccccc3OCC)nn12,8%,.,.,.,.,.
C=CCNC(=S)NN=C1CCCCCCC1,14µM*,17%,6%,-1%,-19%,-34%
SMILES,12-LOX inh,G9a block,HP1b binding inh,PLK1 PBD block,JMJD2A Tudor inh,BAZ2B inh
CC1(C)CC(=O)C2=C(C1)Nc1ccccc1NC2c1cccnc1 (stereo not given),27%,-12%,20%,-6%,-15%,14%
CCOC(=O)c1sc(NC(=O)c2ccc(S(=O)(=O)N3CCOCC3)cc2)nc1-c1ccccc1,1%,45µM*,32%,-2%,-25%,10%
CC(C)(CO)NS(=O)(=O)c1ccc2c(c1)C(=NO)c1cc(S(=O)(=O)NC(C)(C)CO)ccc1-2,-10%,.,11%,10%,-3%,-6%
Cc1cccc(NC(=O)c2cc(-c3ccc(C)o3)nc3ccccc23)n1,-116%,.,.,.,.,.
CCOc1ncccc1C(=O)Nc1cc(S(=O)(=O)N(CC)CC)ccc1N1CCOCC1,-16%,.,-6%,17µM*,-30%,.
COc1cc(CN(C)CC(=O)c2[nH]c(C)c(C(C)=O)c2C)ccc1OC(F)F,-28%,?,19%,-10%,-15%,-7%
O=C(O)Cc1ccc(Nc2cnn(C34CC5CC(CC(CC(=O)O)(C5)C3)C4)c(=O)c2Cl)cc1,-21%,-29%,-8%,-3%,?,-9%
COC(=O)[C@H](CC(C)C)N(Cc1cn(CC2CCCCC2)nn1)S(=O)(=O)c1ccccc1Br,5.6µM*,.,.,.,.,.
O=C(CN1C(=O)/C(=C2\SC(=S)N(CCS(=O)(=O)O)C2=O)c2ccccc21)Nc1cccc(Br)c1,?,8.9µM*,50µM*,6.7µM*,50µM*,8.9µM*
Cc1nn(CC(=O)N2CCN(Cc3ccccc3)CC2)c(=O)c2ccccc12,0%,-37%[12.7 µM],48%,-5%,8%,-37%
O=C(CSc1c2c(nc3cc(Cl)ccc13)CCCC2)NCc1cccs1,-27%,.,.,.,.,.
Cn1cc([C@@H]2C[C@H]3CN(Cc4cccc(Cl)c4)C(=O)[C@]34CCCN24)c2ccccc21,-2%,50µM*,16%,8%,-29%,-30%
COc1cc(C(=O)N2CCCCCCC2)cc(OC)c1OC,.,-3%[12.7 µM],.,.,.,.
CN(C)CC(=O)N1CCc2ccccc2C1,-13%,?,-33%,8%,11µM*,50µM*
O=C1COC[C@H]([C@H](O)c2ccc(NC(=O)c3ccccc3)cc2)N1,-13%[176 µM],.,.,.,.,.
CC(=O)c1cccc(NC(=O)N2CCCC2C(=O)Nc2cccc(C)c2)c1 (stereo not given),?,-5%,27%,-1%,-3%,14%
CCOC(=O)CN1C(=O)S/C(=C\c2ccc(-c3cccc(C(=O)O)c3C)o2)C1=O,3%,.,18%,-7%,-2%,.
Cc1cc(-c2csc(Nc3ccc(O)cc3)n2)ccc1F,35µM*,.,.,.,.,.
O=C(/C(=C/c1ccccc1)n1cncn1)c1ccc(Cl)cc1Cl,?,-6%[59 µM],1%,19µM*,-24%,-9%

# From PubChem BioAssay
